Screening data deposited in PubChem BioAssay by National Center for Advancing Translational Sciences (NCATS).
Hits are enriched below; roughly 21% of the tested compounds scored in any of these assays.
CHX counter – counter-screen hit for Shiga toxin inhibitors, cycloheximide. cell reporter, cycloheximide protein synthesis inhibition counterscreen. AID 2314. max response, %. hit rate 12% among 300,000; in the data active = max response mostly above about 13%, no sharp cut-off; inactive = mostly below about 14%; also: read at 38.3 µM for the half of the compounds with a filed dose; 0% is about no effect
Pf growth 48h – inhibits P. falciparum growth in the first generation, 48 h; P. falciparum luciferase growth in erythrocytes, 48 h; Potency, µM (highest dose often 28.7 µM), for the others: top-dose activity change, negative = inhibition, hits mostly inhibitors; hit rate 5.9% among 310,000; also: potency is read from the fitted curve at half-maximal effect; % is scaled to controls: 0 for no effect and ±100 for the full control effect
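Read-out is firefly luciferase luminescence from an integrated reporter in P. falciparum, so falling signal marks reduced parasite growth. Infected erythrocytes were at 2% hematocrit and 0.1% parasitemia (final) in Albumax-supplemented RPMI 1640.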
NS1 inh – blocks influenza NS1 protein function | Potency, µM (series often up to 46.1 µM), inactives show at the highest dose activity, positive = more growth | AID 2326 | hit rate 0.4% among 270,000; calls by dose curve; also: potency is read from the fitted curve at half-maximal effect; actives are rising curves; nearly all actives have a fitted effect of over 50% in size
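S. cerevisiae expressing influenza A NS1, grown in glucose, washed, then diluted 1:100 into pH 6.0 -URA galactose medium with 23 nl compound. Growth recovery read as OD600; NS1-free strain serves as control.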
Pf growth 96h – P. falciparum growth inhibition at 96 hour, primary screen for plastid delayed-death inhibitors. Potency, µM (series often up to 28.7 µM), inactives show at the top dose activity change, negative = inhibition, usual class: inhibitors. hit rate 6.9% among 320,000. P. falciparum luciferase reporter growth, 96 h; also: potency is read from the fitted curve at half-maximal effect; % is scaled to controls: 0 for no effect and ±100 for the full control effect
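Cell-based qHTS: luciferase-tagged P. falciparum in erythrocytes (2% hematocrit, 0.05% parasitemia final) incubated with compounds for 96 hours, 37 C, 5% CO2; luciferase detection reagent then added and luminescence measured.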
Sm TGR inh – blocks Schistosoma mansoni thioredoxin glutathione reductase; purified TGR, DTNB reduction, TNB absorbance 405 nm; Potency, µM (series often up to 114 µM), for inactives: top-dose activity change, negative = inhibition, actives largely listed as inhibitors; hit rate 3% among 360,000; also: potency is read from the fitted curve at half-maximal effect; % is scaled to controls: 0 for no effect and ±100 for the full control effect; nearly all actives have a fitted effect of over 60% in size
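First, TGR (20 nM dispensed) and NADPH were mixed with compound. Second, a 15 min room-temperature incubation followed. Third, further NADPH and then DTNB were added to start the reaction. Finally, TNB absorbance was monitored kinetically.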
Shiga inhibitor – blocks Shiga toxin action in Vero cells | Vero cells, Shiga toxin protein synthesis inhibition reporter | hit rate 9.2% among 290,000 | inhibition, % at 38.7 µM; in the data active = inhibition mostly above about 28%, no sharp cut-off; inactive = mostly below about 43%; also: 0% is about no effect
The depositor's hits bear a star; ? = inconclusive; · = no result shown; ! = a repeat was not active; [ ] = dose if it differs, or a comment. Unless noted, calls follow the shape of the dose curve; as a rule, active = well fitted curve in the direction sought with a large enough effect; inconclusive = small, poorly fitted or top-dose-only effect, or another doubt; inactive = no such curve, though single readings can be large; an effect the other way counts as inactive or inconclusive.

SMILES	CHX counter	Pf growth 48h	NS1 inh	Pf growth 96h	Sm TGR inh	Shiga inhibitor
CC(=O)/C(=N\Nc1ccccc1)Sc1cccc2cccnc12	-5	-12%	15%	?	3%	11
CSc1ccc(Nc2nn(-c3ccc(OC(F)(F)F)cc3)nc2C(C)=O)cc1	·	·	·	·	3%	·
O=C1c2oc3ccc(F)cc3c(=O)c2C(c2cccc(O)c2)N1CCCN1CCOCC1 (centres undefined)	-2	25%	-5%	10µM*	-15%	-12
CCN1CCN(Cc2ccccc2NC(=O)Nc2ccc(C)cc2)CC1	24*	59%	2%	84%	-15%	36*
Cc1nc2c(-c3ccccc3)c(C)nn2c(C)c1CCC(=O)N1CCN(c2ccccc2)CC1	·	·	·	·	-6%	·
O=C1[C@H]2[C@@H](c3ccc(Cl)cc3)N3C(=O)N(c4cccc(Cl)c4)C(=O)[C@@]3(Cc3ccccc3)[C@H]2C(=O)N1C1CCCCC1	·	2.1µM*	·	5.9µM*	6%	·
Cc1csc2nc(-c3cccc(NC(=O)C(C)C)c3)cn12	·	·	·	·	2%	·
O=Cc1ccccc1-n1cccn1	31*	21%	·	17%	-11%	-9
CCCCN(C(=O)c1ccc(-n2nc(C)cc2C)cc1)c1c(N)n(CCC)c(=O)[nH]c1=O	·	-5%	·	-8%	2%	·
COCCN=C1N[C@@H](c2ccccc2)C(C(=O)OC)=C(C)N1Cc1ccccc1	-2	11%	17%	?	22µM*!	-4
NS(=O)(=O)c1ccc(CCNC(=O)C(=O)NCC2OCCN2S(=O)(=O)c2ccc(F)cc2)cc1 (centres undefined)	9	31%	-6%	39%	-3%	5
Cc1ccc(C(=O)N/C(=C\c2cccs2)C(=O)NCCc2c[nH]c3ccccc23)cc1	-3	-26%	9%	?	9%	-7
O=C(N/N=C/c1cccnc1)c1ccc(O)cc1	19*	28%	5%	3%	6%	40
COc1ccc(C(=O)OCC(=O)c2ccc(CNC(C)=O)s2)cc1	·	23%	·	?	-9%	·
COc1ccc(C2CC(c3ccc(Br)cc3)=NN2C(=S)Nc2ccccc2)cc1 (centres undefined)	21*	-20%	·	7%[5.75 µM]	17%	43*
CC(=O)N1CC(C)Oc2ccc(S(=O)(=O)Nc3ccc(Cl)cn3)cc21 (centres undefined)	8	-9%	2%	?	-6%	14
Cc1nc(-c2cccc(NC(=O)c3cccs3)c2)cs1	16*	?	-24%	?	0%	33
Cc1ccc2oc(=O)cc(CN3CCC(C)CC3)c2c1	-3	?	-10%	5.9µM*	-2%	-4
Cc1ccccc1CNC(=O)c1ccc(CSCc2ccccc2)cc1	1	?	-5%	6.6µM*	1%	3
Cc1c(C(=O)O)cccc1-c1ccc(/C=C2/NC(=O)N(c3ccccc3)C2=O)o1	28*	33%	5%	8%	-27%	40
Cn1c(=O)c2c(-c3ccccc3)n(-c3cccc(C#N)c3)cc2n(C)c1=O	·	·	·	·	-5%	·
COc1ccc(CN(CCC(c2ccccc2)C2CCOC(C)(C)C2)C(C)=O)cc1 (centres undefined)	-3	13µM*	-18%	-1%	-2%	-8
CC1(C)NC(=O)N(CCCCOc2ccc3c(c2)CCC3)C1=O	11	?	-25%	·	-4%	16
O=C(C1=C[C@@H](C2CCCCC2)C[C@@H](OCCCCO)O1)N1CCN(Cc2ccc3c(c2)OCO3)CC1	-2	?	-9%	6.6µM*	-1%	-5
Cc1cccc(NC(=O)c2ccc(-n3cccn3)c([N+](=O)[O-])c2)c1	32*	3%	2%	?	40µM*	49
SMILES	CHX counter	Pf growth 48h	NS1 inh	Pf growth 96h	Sm TGR inh	Shiga inhibitor
Cc1ccccc1-c1nc(CS(=O)(=O)CC(=O)NC2CCCC2)c(C)o1	-6	7%	-11%	18%	40µM*	-8
COc1ccc(CCNC(=O)CCNS(=O)(=O)c2cccc(Cl)c2)cc1OC	-1	-17%	·	?	1%	-6
COc1ccc(C2=Nc3ccccc3NC(c3cccs3)=N2)cc1	·	·	·	·	-5%	·
C=CCn1c(C)cc(C(=O)CN2NS(=O)(=O)c3ccccc3C2=O)c1C	33*	92%	-6%	104%	9%	87*
CCCCc1nc(NCCO)c(C#N)c2c1CCCC2	-8	-36%	-7%	29%	-3%	-10
COC(=O)C1SCC2C(=O)N(Cc3ccccc3)CC(=O)N21 (centres undefined)	7	38%	·	65%	0%	5
c1ccc(CSc2nnc(NC3=NCCCCC3)s2)cc1	44*	47%	-33%	56%	7%	102*
Cc1ccc(-c2cc(C(=O)N/N=C/c3c[nH]c4ccccc34)[nH]n2)cc1	47*	-3%	-1%	-12%	1%	51*
N#CCCn1c(SCC(=O)NCc2ccco2)nc2ccccc21	-5	·	2%	-1%	40µM*	-1
CC(=O)Nc1ccc(C(=O)OCCc2ccccc2)cc1	42*	158%	-166%	260%	-1%	64*
CC(=O)Nc1ccc(NC(=O)c2cc(C3CC3)nc3c2cnn3C(C)C)cc1	·	?	·	-25%	7%	·
O=[N+]([O-])c1nn(-c2ccccc2)n(O)c1=NCCc1ccccc1	25*	4.1µM*	-35%	-6%	-9%	112*
CC(/C=N/NC(=O)Cn1nnc(N)n1)=C\c1ccc(C(C)C)cc1	24*	2%	1%	31%	-8%	77*
O=C(N=C1N=C2C=CC(Br)=CN2Cc2ccccc21)c1ccc([N+](=O)[O-])cc1[N+](=O)[O-]	40*	?	-2%	-100%	-16%	61*
Cc1cc(C)c(NC(=O)CSc2nc(=O)[nH]c3c2CCCC3)c(C)c1	·	·	·	·	6%	·
CCCCNc1nc(Oc2ccc(=O)n(C)n2)nc(N2CCOCC2)n1	·	·	·	·	2%	·
Cc1oc2c(c1C(=O)NCc1ccccc1F)C1=NCCN1C=N2	·	·	·	·	0%	·
CCCC(=O)N(Cc1cc2ccccc2[nH]c1=O)c1ccccc1OC	11	·	5%	·	4%	5
CCCC(=O)N(Cc1cc2cccc(C)c2[nH]c1=O)c1ccccc1OC	2	12µM*	-3%	-13%	7%	6
Cc1ccccc1Oc1nc2c(C)cccn2c(=O)c1/C=C(\C#N)C(=O)NC1CCS(=O)(=O)C1 (centres undefined)	-1	5.9µM*	-8%	12µM*	-27%	9
